Most compounds without a hit are left out; they make up all but 12% or so of the library.
FMDV antiviral: High Throughput Screening for Foot and Mouth Disease Virus Antivirals; actives 1.2% (n = 410,000); Potency, µM (titrated, usually from 57.9 µM), for the others: at the highest dose activity change, negative = inhibition, actives largely listed as inhibitors; AID 1159524, 2015; FMDV antiviral cell-based qHTS; calls by dose curve; tested in HEK293T cells; also: read-out not given here; potency is read from the fitted curve at half-maximal effect; % is scaled to controls: 0 for no effect and ±100 for the full control effect; nearly all actives have a fitted effect of over 45% in size
Sm TGR block: qHTS Assay for the Inhibitors of Schistosoma Mansoni Peroxiredoxins; Schistosoma mansoni thioredoxin glutathione reductase (TGR), Q962Y6; purified TGR, DTNB reduction, TNB absorbance 405 nm; Potency, µM (titrated, usually from 114 µM), inactives show at the top dose activity change, negative = inhibition, most hits filed as inhibitors; actives 3% (n = 360,000); AID 485364, 2010; active = well fitted inhibition curve with a large enough effect; inconclusive = small, poorly fitted or top-dose-only effect; inactive = no such curve, though single readings can be large or run the other way; also: potency is read from the fitted curve at half-maximal effect; % is scaled to controls: 0 for no effect and ±100 for the full control effect; nearly all actives have a fitted effect of over 60% in size
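Kinetic colorimetric format: TGR-catalysed, NADPH-driven DTNB reduction monitored via TNB absorbance. Enzyme dispensed at 20 nM; compound exposure 15 min at room temperature before reaction start.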
CHX counter: Cycloheximide Counterscreen for Small Molecule Inhibitors of Shiga Toxin; cell reporter, cycloheximide protein synthesis inhibition counterscreen; actives 12% (n = 300,000); AID 2314, 2010; max response, %; in the data active = max response mostly above about 13%, no sharp cut-off; inactive = mostly below about 14%; also: read at 38.3 µM for the half of the compounds with a filed dose; 0% is about no effect
Shiga inhibitor: A qHTS for Small Molecule Inhibitors of Shiga Toxin; Vero cells, Shiga toxin protein synthesis inhibition reporter; inhibition, % at 38.7 µM; actives 9.2% (n = 290,000); AID 2315, 2010; in the data active = inhibition mostly above about 28%, no sharp cut-off; inactive = mostly below about 43%; also: 0% is about no effect
* marks the source's active call; other numbers are inactive results; ? = inconclusive; · = not tested or not shown.

SMILES | FMDV antiviral | Sm TGR block | CHX counter | Shiga inhibitor
CCn1c(CNC(=O)c2ccc(OC)cc2)nnc1SCC(=O)Nc1ccc(OC)cc1 | -4% | 9% | · | ·
O=C(NCc1ccccn1)c1coc(=O)c(Br)c1 | 20µM* | -2% | 1 | 10
O=C(CSc1ccc(-c2ccco2)nn1)NCc1ccc(F)cc1 | -7% | 35µM* | -1 | -9
Cc1cc(C)c2c(N)c3ccccc3nc2n1 | -21% | 8% | 3 | 73
COc1ccc(CC(=O)N2CCN(C)CC2)cc1OC | · | -13% | -4 | -16
C=C1N(C)c2cc([N+](=O)[O-])c(N)cc2C1(C)C | ? | 20µM* | 8 | 14
CCCC(NS(=O)(=O)c1ccc(-c2ccc(=O)[nH]n2)s1)c1cccs1 (centres undefined) | 0% | -8% | 23* | 23*
CCCc1nn2c(=O)cc(COC(=O)CNC(=O)COc3ccc(C)cc3)nc2s1 | -19% | 0% | · | ·
COc1ccc(C(=O)Nc2nc3c(s2)Cc2cc(OC)ccc2-3)cc1 | 10µM* | -2% | 11 | 32
C/C(=C\C(=O)c1ccccc1)NNc1nc2ccccc2s1 | 18% | 0% | 44* | 110*
CCN(CC)c1ccc(NC(=O)Cn2nc(C)n3cccc3c2=O)c(C)c1 | -16% | 4% | · | ·
CCN(CC)CCn1c(NC(=O)c2ccccc2O)nc2ccccc21 | 41% | 45µM* | 26* | ·
COc1ccc(NC(=O)CSc2nc(-c3ccc(F)cc3)c3cccc(C)c3n2)cc1 | -15% | 3% | · | ·
O=[N+]([O-])c1cccc(-c2csc(CS(=O)(=O)Cc3ccco3)n2)c1 | -4% | -4% | 16* | 10
COc1ccc(NC(=O)c2oc3ccccc3c2NC(=O)c2cc3ccccc3o2)cc1 | -9% | 4% | · | ·
O=C1OC(OC(=O)c2cccnc2Nc2cccc(C(F)(F)F)c2)c2ccccc21 (centres undefined) | -2% | · | 5 | -2
Cc1ccc2c(C)c(C(=O)NCC3CCOCC3)oc2c1C | -24% | · | · | ·
CC12CCC(/C(=N/O)C1=O)C2(C)C (centres undefined) | · | · | 6 | -6
Cc1ccc(O)c(C(=O)/C=C/c2ccc3c(c2)OCCO3)c1 | -26% | -10% | 33* | 142*
CCc1cccc(C)c1NC(=O)c1cn2c3c(ccc(Cl)c3c1=O)OC(C)C2 (centres undefined) | -1% | -4% | · | ·
CCOC(=O)N1CCN(S(=O)(=O)c2ccc(C(=O)Nc3nc4ccc(F)cc4s3)cc2)CC1 | ? | -1% | 1 | -9
Cc1ccc(NCc2ccccc2OCc2ccccc2F)cc1 | -19% | -3% | 18* | 27*
CCCCc1ccc(NC(=O)CSC2=C(C#N)C(c3ccco3)C3=C(CCCC3=O)N2)cc1 (centres undefined) | ? | -30% | 19* | -3
Cn1c(=O)c(Oc2ccc(F)cc2)c(O)c2ccccc21 | -6% | 1% | -4 | -4
O=C(Nc1cc(-c2nc3ccccc3o2)ccc1Cl)c1ccc(Br)o1 | 22% | ? | · | ·
SMILES | FMDV antiviral | Sm TGR block | CHX counter | Shiga inhibitor
CC(C)(C)c1ccc(-c2nc3cc(NC(=O)c4cccc(Br)c4)ccc3o2)cc1 | 0% | 17% | · | ·
CCn1nc(-c2cccs2)nc2c(=O)n(C)c(=O)nc1-2 | 1.6µM* | ? | 26* | 26*
Cc1ccc(NCC(=O)Nc2ccc(Br)cc2)cc1C | 56% | -22% | 18* | 27
C/C=C/c1ccc(OCCn2cncn2)c(OC)c1 | 0% | ? | -1 | -5
COc1cc(C(C)=O)ccc1OCC(=O)Nc1ccc(Cl)c(S(=O)(=O)N2CCOCC2)c1 | 20µM* | -16% | · | ·
Cc1ccc(Cn2ccsc2=NC(=O)COC(=O)c2ccc(NC(=O)CC#N)cc2)cc1 | 25µM* | -4% | · | ·
COc1cccc(C(=O)N2CCCC(c3nc(SCCN4CCOCC4)ncc3C)C2)c1 (centres undefined) | -24% | · | · | ·
O=C(N/N=C/c1ccc2nccnc2c1)c1ccccc1O | · | 17% | 15* | 24
Cc1cccc(N2CCN(S(=O)(=O)c3cc(C(=O)Nc4ccccc4Cl)ccc3F)CC2)c1C | -25% | 0% | · | ·
CC(C)[C@H](NC(=O)c1ccccc1F)C(=O)OCC(=O)Nc1sccc1C(N)=O | 0% | · | · | ·
NC(=O)c1c(NC(=O)CN2CCCC2)sc2c1CCCC2 | 11% | 0% | 26* | 21*
COC(=O)c1ccc(NC(=S)Nc2ccccc2)cc1 | · | 32µM* | 8 | -33
Cc1cc(Cl)n2ncc(-c3ccccc3)c2n1 | -17% | ? | 57* | 62*
CCOc1ccccc1C(=O)Nc1ccc2nc(N3CCN(c4ncccn4)CC3)cc(C)c2c1 | 8.9µM* | · | · | ·
Cn1c(=O)c(=O)n(C)c2cc(S(=O)(=O)N3CCCC3C(=O)Nc3cccc(F)c3)ccc21 (centres undefined) | -18% | 4% | · | ·
CC(=O)c1ccc(N(C(=O)Cn2nnc3ccccc32)C(C(=O)NCc2ccccc2)c2ccccn2)cc1 (centres undefined) | 48% | -1% | 47* | 76*
Cc1cc(Br)cc(C)c1NC(=S)NC(=O)CC(C)C | 4% | ? | -1 | -9
Cn1c(N)c(C(=O)COC(=O)CSc2ccc3ccccc3c2)c(=O)n(C)c1=O | -18% | 6% | -5 | 31
NC(=O)c1c(NC(=O)c2ccco2)sc2c1CCC2 | · | ? | 22* | 44*
Cc1cccc(N2C(=O)CCC2=O)c1 | -22% | 1% | -2 | -7
C=Cc1ccc(Cn2c(C(=O)O)c(CNC3CCCCC3)c3ccc(OC)cc32)cc1 | 7% | -6% | · | ·
COc1ccc(CNC(=O)C(=O)NCC2OCCN2S(=O)(=O)c2ccc(C)cc2)cc1 (centres undefined) | -4% | 0% | -1 | 11
Cc1oc2ccc(O)c(CN(C)Cc3ccccc3)c2c1C(=O)Nc1cccc(C(F)(F)F)c1 | ? | -1% | · | ·
COc1ccccc1NC(=O)N1CC=C(c2c[nH]c3ccccc23)CC1 | -2% | ? | · | ·
COc1ccc(-n2c(=O)c3ccccc3n(Cc3ccccc3C)c2=O)c(OC)c1 | -17% | 2% | · | ·
SMILES | FMDV antiviral | Sm TGR block | CHX counter | Shiga inhibitor
CCOc1ccc(/C=C/C(=O)Oc2ccccc2)cc1 | 43% | -18% | -2 | -2
CC(C)CSC1=NSC2=NC(=O)/C(=C\c3cccs3)C(=N)N12 | 6% | -2% | 68* | 102*
Cc1cccc(NS(=O)(=O)c2ccc3c(c2)CC(C)N3C(=O)C2CCC2)c1C (centres undefined) | -17% | 1% | · | ·
Cc1ccc(CNC(=O)c2ccc3c(c2)c(C)c(C)n3Cc2ccc(Cl)cc2)o1 | -4% | 6% | · | ·
CCN(CC)S(=O)(=O)c1ccc2oc(SCc3ccc(F)cc3)nc2c1 | ? | 7% | 12* | 6
COCc1c(C(=O)NC2CCCCCC2)oc2ccccc12 | 28% | 0% | 22* | 62*
Cc1cc(=O)n(Cc2cccc(Br)c2)c2c1c(C)nn2-c1ccccc1 | -8% | 7% | · | ·
CCOc1ccc(NC(=O)C2CCCN(c3nn4cc(-c5ccc(OC)cc5)nc4s3)C2)cc1 (centres undefined) | 0% | 9% | · | ·
COc1cccc(C(=O)c2cn(CC(=O)NCc3ccccc3)c3nc(C)ccc3c2=O)c1 | 23% | 2% | · | ·
CC(=O)c1cccc(NC(=O)C(Sc2ncnc3ccccc23)c2ccccc2)c1 (centres undefined) | -1% | 2% | 8.0* | 9
COC(=O)c1ccccc1NC(=O)NCc1ccco1 | 33% | 7% | -2 | -9
Cc1ccc(CN2CCOc3ccc(C(C)(O)COc4ccccc4)cc3C2)o1 (centres undefined) | -9% | · | · | ·
CC(=O)[C@H]1[C@H](C#N)CC2C3CC=C4C[C@@H](O)CCC4(C)C3CCC21C (some centres undefined) | · | · | -1 | -4
O=C1c2ccc(O)c(O)c2C(=O)c2c(O)ccc(O)c21 | 22µM* | · | · | ·
COc1ccc(-n2nc(C(=O)NCC(=O)N3CCOCC3)c3ccccc3c2=O)cc1Cl | -4% | 3% | -2 | -10
Cc1ccc(Cl)cc1NC(=O)c1sc2nc(-c3ccccc3)cn2c1C | -10% | 5% | · | ·
Cc1c(C(N)=O)nnn1-c1ccc(Br)cc1 | -10% | -1% | · | ·
CNS(=O)(=O)c1cccc(C(=O)OCc2cc(C(C)=O)ccc2OC)c1 | -5% | 2.8µM* | -3 | -5
O=C(CSc1n[nH]c(-c2ccccc2)n1)N1CCCC1 | 20% | 1% | 16 | 65*

Screens: PubChem, National Center for Advancing Translational Sciences (NCATS)
